PI5P4K alpha inh: PI5P4K alpha (human) kinase inhibition. P48426. PI5P4Kalpha enzyme, ADP-Glo luminescence, 60 min; hits give low values. max response, %. hit rate 1.2% among 330,000. AID 652105; active means max response of -50% or lower; inconclusive means between -30% and -50%; inactive means -30% or higher; further: value at the top dose of about 77 µM; on the % scale 0 is the no-effect control and ±100 the full control effect
Target sequence (P48426 whole entry, looked up): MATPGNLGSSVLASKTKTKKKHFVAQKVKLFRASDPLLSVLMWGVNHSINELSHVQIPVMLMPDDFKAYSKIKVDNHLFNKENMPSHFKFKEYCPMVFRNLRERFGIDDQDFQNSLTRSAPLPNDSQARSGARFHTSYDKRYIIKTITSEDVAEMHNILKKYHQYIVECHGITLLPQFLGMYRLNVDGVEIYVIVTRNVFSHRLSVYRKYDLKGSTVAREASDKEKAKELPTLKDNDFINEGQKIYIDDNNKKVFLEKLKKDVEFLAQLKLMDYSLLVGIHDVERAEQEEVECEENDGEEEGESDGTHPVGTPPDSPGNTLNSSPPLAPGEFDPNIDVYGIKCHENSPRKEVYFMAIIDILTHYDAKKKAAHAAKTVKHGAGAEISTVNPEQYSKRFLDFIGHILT
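Human PI5P4Kalpha with substrate in 0.038 M HEPES pH 7.4, 0.28 mM EGTA, 0.1% CHAPS, 5% DMSO; reaction started with 5 microM ATP (final), 60 min at room temperature. ADP formed read by ADP-Glo luminescence.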
DRD3 agonist: activates the human D3 dopamine receptor; P35462; D3R DiscoveRx beta-arrestin cells, luminescence, 90 min; max activation, %; hit rate 0.58% among 410,000; AID 652048; in the data active means max activation above about 30%; further: 0% is about no effect
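Agonist mode: compounds and dopamine controls were applied to plated cells for 90 min at 37 degrees C after an overnight attachment at 1500 cells/well. Luminescent read-out followed 30 - 60 minutes at room temperature with DiscoveRx detection reagent.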
PI4K2A block: blocks human PI4K2A kinase activity. Q9BTU6. purified PI4K2A, ADP-Glo luminescence, 1 h; hits give low values. activity change, negative = inhibition, % at 76.9 µM. hit rate 0.13% among 420,000. AID 1346378; in the data active means activity change below about -50%; inconclusive means mostly about -30% to -49%;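 further: -100% = wells without enzyme as full effect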
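Compounds are screened against recombinant PI4K2A using PI as substrate and ATP, the latter dispensed at 300 microM. Reactions run one hour at ambient temperature before ADP-Glo detection; full inhibition defined by wells lacking enzyme.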
LDHA block: LDHA (human) enzyme inhibition; P00338; purified LDHA, NADH/diaphorase-resazurin fluorescence; hits give low values; activity change, % (values are at about 110 or 230 µM); hit rate 0.15% among 480,000; in the data active means activity change below about -30%; inconclusive means mostly about -25% to -30%;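 further: plate controls were DMSO wells for no effect and wells without enzyme for full effect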
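Enzyme activity of human lactate dehydrogenase 5 (2 nM; 0.06 mM NADH, 0.2 mM pyruvate, 5 min, RT) is measured via a resazurin/diaphorase fluorescence readout of residual NADH.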
DRD3 antagonist: D3 dopamine receptor (human) antagonism | P35462 | D3R cells, DiscoveRx beta-arrestin luminescence, antagonist mode; hits give low values | max response, negative = inhibition, % | hit rate 2.5% among 360,000 | AID 652054; in the data active means max response below about -50%; inconclusive means no clear call, values can overlap the other calls; further: on the % scale 0 is the no-effect control and ±100 the full control effect
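Cells plated overnight at 1500 cells/well, then exposed to library compounds with dopamine controls for 90 minutes at 37 degrees C. DiscoveRx reagent added for 30–60 minutes at room temperature; luminescence read, quantitative HTS format.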
The depositor's hits bear a star; ? = inconclusive; . = no result given; ! = a repeat was not active. Sampled rows, rich in hits. Any-hit rate of the full collection: about 3.3%.

SMILES | PI5P4K alpha inh | DRD3 agonist | PI4K2A block | LDHA block | DRD3 antagonist
COc1ccccc1C1CCN(Cc2ccc3ccccc3c2)CC1 | 11 | -34 | 3 | -2 | -62*
COc1ccc(N2CCN(CC(O)COc3c(OC)cccc3OC)CC2)cc1 (stereo not given) | 0 | -4 | 6 | 0 | -28
O=C(c1ccc(F)cc1)c1ccc(CN2C(=O)c3ccccc3C2=O)o1 | -1 | -3 | 1 | -6 | 1
CCOC(=O)c1sc(NC(=O)CSc2n[nH]c(-c3ccccc3)n2)c(C#N)c1C | -55* | 7 | -6 | 3 | 24
O=C(NC(Cc1c[nH]c2ccccc12)C(=O)O)c1ccco1 (stereo not given) | . | 2 | 0 | 6 | 16
CNc1nnc(SCc2ccc(C#N)cc2F)s1 | . | . | . | 7 | .
COc1ccccc1C(=O)N1CCN(c2oc(-c3ccc(Cl)cc3)nc2C#N)CC1 | . | . | . | 3 | .
COc1ccc(C(=O)NC2=C(C)Nc3ncnn3C2c2c[nH]c3ccccc23)c(OC)c1 (stereo not given) | . | . | . | -14 | .
O=[N+]([O-])c1ccc(SNc2ccccc2)c([N+](=O)[O-])c1 | -7 | -13 | 8 | -1 | -18
Nc1nc(CN2CCN(c3cccc(Cl)c3)CC2)nc(N2CCCc3ccccc32)n1 | 17 | 16 | -4 | 4 | -77*
COc1ccc(-c2nnc(C(C)N(C)Cc3ccccc3)o2)cc1 (stereo not given) | . | . | . | 0 | .
CC(/C=C/c1ccco1)=N\NC(=O)c1cc(Cl)ccc1O | -80* | 21 | -6 | 5 | 11
O=C1NC(=S)N/C1=C/c1cc([N+](=O)[O-])ccc1O | -61* | -5 | -7 | -8 | -107*
O=C1CCCN1C(=O)COc1cc(F)ccc1[N+](=O)[O-] | 1 | -11 | -2 | 2 | -3
Cc1ccc(NS(=O)(=O)c2cc(C(=O)Nc3cccc(N(C)S(C)(=O)=O)c3)ccc2C)c(C)c1 | -5 | 43* | -2 | 1 | 59
CCCC(=O)Nc1sc(C)c(-c2ccc(C(C)CC)cc2)c1C#N (stereo not given) | . | 30* | 2 | -3 | 41
CC1(C)Cc2c(sc(NC(=O)c3ccc(C(=O)c4ccccc4)cc3)c2C#N)C(C)(C)N1 | -2 | -19 | -4 | -6 | -57*
CCc1ccc(NC(=O)Nc2nnc(N(CC(C)C)CC(C)C)s2)cc1 | . | . | . | 5 | .
O=C(c1ccc2c3n(nc2c1)-c1ccccc1CO3)N1CCOCC1 | ? | 1 | -55* | -1 | -1
O=C(O)C1CCCN(C(=O)c2ccc(C(F)(F)F)cc2)C1 (stereo not given) | . | . | . | 4 | .
COc1ccc2ccccc2c1C=NNC(=O)c1cc(-c2ccc(C)c(C)c2)n[nH]1 | . | . | 1 | . | .
Cc1ccc(NC(=S)NCCO)c(C)c1 | 7 | -7 | -5 | -2 | -56*
O=C(OCn1ncc(Cl)c(Cl)c1=O)c1ccc(C(F)(F)F)cc1 | 0 | 1 | 23 | -16 | -85*
O=S(=O)(c1ccc2c(c1)OCCO2)c1nc(-c2ccccc2)oc1NCCN1CCOCC1 | . | . | . | -1 | .
COc1ccc2[nH]c3c(NCCCOC(C)C)ncnc3c2c1 | -3 | 4 | ? | -2 | 9
SMILES | PI5P4K alpha inh | DRD3 agonist | PI4K2A block | LDHA block | DRD3 antagonist
Cc1ccccc1NC(=O)NCCCN1CCN(C)CC1 | 0 | 3 | 6 | -1 | 15
Oc1c(Br)cc(Br)cc1/C=N/Nc1ccc(Cl)nn1 | 0 | -17 | -3 | -4 | -68*
Cc1cc(Cl)cc(C)c1OCCNCc1ccccc1 | 3 | -17 | 1 | -13 | ?
COc1ccc(S(=O)(=O)N2CCOCC2)cc1NC(=O)c1ccc2c(c1)OCO2 | -2 | 53* | 2 | -4 | -11
O=C(O)c1ccc(Cl)cc1F | . | . | . | -8 | .
Cc1ccc(NC(=O)COc2ccc(/C=C(/C#N)C(=O)N3CCOCC3)cc2)cc1 | . | . | . | -4 | .
Nc1n[nH]c(=S)n1-c1ccc(Cl)cc1 | -54* | -3 | -4 | 1 | -12
Cc1ccc(Cl)cc1NC(=S)N/N=C/c1cccc2ccccc12 | 11 | -20 | 3 | -11 | -53*
CCC1=Nc2ccccc2N=C(NC(=O)c2ccccc2)C1c1ccc(OC)c(OC)c1 (stereo not given) | . | . | . | 5 | .
O=C(NCCCNCc1ccccc1)c1ccccn1 | 19 | -15 | -1 | -2 | -66*!
Cc1ncc(-c2ccc(C)c(S(=O)(=O)Nc3ccc(C)c(C)c3)c2)o1 | . | . | . | -1 | .
CC1(C)CC(N2CCN(Cc3ccccc3)CC2)=CC(=[N+]2CCCCC2)C1 | ? | -23 | -2 | -43* | -16
COc1ccccc1C(=O)Nc1ccnn1C1CCN(Cc2cc(C)c(C)cc2C)CC1 | 1 | -52 | 3 | -6 | 0
O=C1CSC(=S)N1N=Cc1ccc(Cl)s1 | -55* | 4 | -17 | 15 | 28
COc1cc(C(=O)NCCC2=CCCCC2)cc(OC)c1OC | . | -8 | -2 | 2 | -62*
O=C(Nc1cccc(Cl)c1)c1cc(N=Nc2ccc([N+](=O)[O-])cc2Cl)ccc1O | ? | 1 | -10 | -46* | -26
Cc1nc(-c2ccccc2O)n(S(=O)(=O)N(C)C)n1 | 1 | 31* | 0 | -1 | 13
C=CCOc1ccc(-c2n[nH]c(=S)o2)cc1 | -60* | 5 | -3 | -7 | 10
CCN(CC)S(=O)(=O)c1ccc(C)c(NC(=O)C2CCCN(C(=O)c3ccc(Cl)cc3)C2)c1 (stereo not given) | . | . | . | -5 | .
O=C(CNC(=O)c1cccc(Br)c1)N/N=C/c1cc(Br)cc(Br)c1O | ? | -30 | 1 | -1 | -71*
O=C1Cc2cc(S(=O)(=O)N3CCN(c4cccc(C(F)(F)F)c4)CC3)ccc2N1 | . | . | . | 0 | .
COC(=O)Cc1ccc(OC2(C)CCN(Cc3ccccc3OC(F)F)C2)cc1 (stereo not given) | -1 | -8 | -1 | 7 | -59*
Cc1cc(N2CCN(C)CC2)nc2ccc(NC(=O)c3ccc4c(c3)OCO4)cc12 | 0 | -6 | 3 | 3 | -76*
Oc1ccc(CN2CCc3ccccc3C2)c2cccnc12 | . | -13 | -3 | 40 | -114*
COc1cc(-c2c(C#N)c(=O)[nH]c3c2c(C)nn3-c2ccccc2)ccc1O | -63* | -4 | -2 | -8 | ?
CCc1ccc2[nH]c(=O)c(C(c3nnnn3CCOC)N3CCN(c4ccc(F)cc4)CC3)cc2c1 (stereo not given) | 11 | -10 | -6 | -1 | -14
Brc1ccc(Oc2ncc(CN3CCN(c4ccccc4)CC3)s2)cc1 | 1 | 33* | -3 | -2 | -60*

Screening results: PubChem BioAssay, National Center for Advancing Translational Sciences (NCATS)
